Records with an inconclusive call do not appear. Active and inactive are the calls of the source. Unless noted, calls follow the shape of the dose curve; as a rule, active = well fitted curve in the direction sought with a large enough effect in the repeat runs; inconclusive = weak or mixed curves; inactive = no such curve, though single readings can be large; an effect the other way counts as inactive or inconclusive.
Tests used:
[1] = molecular target: Aryl hydrocarbon receptor (Homo sapiens) (UniProt P35869); assay: qHTS assay to identify small molecule that activate the aryl hydrocarbon receptor (AhR) signaling pathway (AID 743085);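 also: HG2L7.5c1 human HepG2 liver cells with stably integrated DRE-driven firefly reporter; series mostly up to about 70 µM; nearly all actives have a fitted effect of over 15% in size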
In short: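 HepG2 cells stably carrying a 20-DRE firefly luciferase reporter (HG2L7.5c1) treated with compound for 24 hr at 37C. Luciferase read by ONE-Glo luminescence, with CellTiter-Fluor viability read first.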

[2] = molecular target: Peroxisome proliferator-activated receptor gamma (Homo sapiens) (UniProt P37231); assay: qHTS assay to identify small molecule agonists of the peroxisome proliferator-activated receptor gamma (PPARg) signaling pathway (AID 743094; active = well fitted activation curve with a large enough effect in the signal ratio in the repeat runs, not every such curve was filed as active; the % refers to the signal ratio)
In short: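 Compounds dissolved in DMSO were added to PPARg UAS-bla HEK293H cells for 17 h at 37C, and reporter expression was quantified by fluorescence intensity after 1 h with LiveBLAzer B/G FRET substrate.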

[3] = molecular target: Peroxisome proliferator-activated receptor gamma (Homo sapiens) (UniProt P37231); assay: qHTS assay to identify small molecule antagonists of the peroxisome proliferator-activated receptor gamma (PPARg) signaling pathway (AID 743191; calls by dose curve; also: series mostly up to about 63 µM; nearly all actives have a fitted effect of over 30% in size)
In short: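 Beta-lactamase reporter under UAS control in HEK293H PPARg-bla cells; compound treatment 17 h at 37C. Read-out: fluorescence intensity after 1 h room-temperature incubation with LiveBLAzer B/G FRET substrate.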

[4] = qHTS assay to identify small molecule antagonists of the peroxisome proliferator-activated receptor gamma (PPARg) signaling pathway - cell viability counter screen (AID 743194); also: nearly all actives have a fitted effect of over 55% in size
In short: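 Viability was measured as CellTiter-Glo luminescence in GeneBLAzer PPARg UAS-bla HEK293H cells. These cells had been exposed 17 h at 37 C to compounds together with rosiglitazone at 50 nM final, with the beta-lactamase readout taken in the same wells.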

[5] = qHTS assay for small molecule agonists of the antioxidant response element (ARE) signaling pathway (AID 743202; active = well fitted activation curve with a large enough effect in the signal ratio in the repeat runs, not every such curve was filed as active; the % refers to the signal ratio; also: potency is read from the fitted curve at half-maximal effect)
In short: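 Quantitative high-throughput format in HepG2 cells bearing an integrated ARE-beta-lactamase reporter. Compound exposure lasted 16 h at 37 C, and fluorescence was read 2 h after adding LiveBLAzer B/G substrate at room temperature.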

[6] = qHTS assay for small molecule agonists of the antioxidant response element (ARE) signaling pathway - cell viability counter screen (AID 743203; calls by dose curve; also: nearly all actives have a fitted effect of over 55% in size)
In short: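 Following 16 hrs of compound treatment at 37C, HepG2 cells with an ARE-controlled beta-lactamase gene were lysed with CellTiter-Glo. Luminescence was read after 30 min at room temperature.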

[7] = qHTS assay for small molecule activators of the heat shock response signaling pathway - cell viability counter screen (AID 743209); also: nearly all actives have a fitted effect of over 50% in size
In short: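 Readout: CellTiter-Glo luminescence, 30 min at room temperature. System: HSE-bla HeLa cells, 1500/well, plated overnight. Treatment: compounds in DMSO, 5 h at 37 C.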

[8] = qHTS assay for small molecule activators of the heat shock response signaling pathway (AID 743210; active = well fitted activation curve with a large enough effect in the signal ratio in the repeat runs, with a control signal flat, not every such curve was filed as active; the % refers to the signal ratio;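 also: HeLa cells with beta-lactamase reporter driven by heat shock elements; series mostly up to about 63 µM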)
In short: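 HeLa HSE-bla cells, overnight plating; cpd in DMSO 5 h, 37 C; LiveBLAzer B/G FRET substrate 2.5 h RT; fluorescence intensity read.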

[9] = qHTS assay to identify small molecule agonists of the peroxisome proliferator-activated receptor delta (PPARd) signaling pathway - cell viability counter screen (AID 743211); also: nearly all actives have a fitted effect of over 55% in size
In short: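 PPARd-bla HEK293H cells (3000/well) were pre-incubated 5 h at 37 C, then exposed to compound for 17 h at 37 C. After 2 h with LiveBLAzer substrate, CellTiter-Glo was added to the same wells; luminescence read after 30 min at room temperature.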

[10] = molecular target: Bile acid receptor (Homo sapiens) (UniProt Q96RI1); assay: qHTS assay to identify small molecule antagonists of the farnesoid-X-receptor (FXR) signaling pathway (AID 743217; active = well fitted inhibition curve with a large enough effect in the signal ratio in the repeat runs, not every such curve was filed as active; the % refers to the signal ratio)
In short: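 GeneBLAzer FXR-UAS-bla HEK 293T, CDCA-stimulated (50 uM final). Compound treatment 16 h, 37 °C. Detection: beta-lactamase cleavage of B/G FRET substrate, fluorescence.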

[11] = qHTS assay to identify small molecule agonists of the farnesoid-X-receptor (FXR) signaling pathway - cell viability counter screen (AID 743218); also: nearly all actives have a fitted effect of over 45% in size
In short: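 Parallel cytotoxicity test: compound-treated (16 h, 37 C) HEK 293T FXR-bla reporter cells were lysed with CellTiter-Glo and luminescence recorded.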

[12] = molecular target: Bile acid receptor (Homo sapiens) (UniProt Q96RI1); assay: qHTS assay to identify small molecule agonists of the farnesoid-X-receptor (FXR) signaling pathway (AID 743220; active = well fitted activation curve with a large enough effect in the signal ratio in the repeat runs, not every such curve was filed as active; the % refers to the signal ratio)
In short: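 Beta-lactamase reporter under UAS control in GeneBLAzer FXR HEK 293T cells (5000/well) measured with LiveBLAzer FRET substrate after 2 h at room temperature. Compound exposure lasted 16 h at 37C.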

[13] = qHTS assay to identify small molecule antagonists of the farnesoid-X-receptor (FXR) signaling pathway - cell viability counter screen (AID 743221; active = well fitted cell-killing curve with a large enough effect in the repeat runs, not every such curve was filed as active; also: nearly all actives have a fitted effect of over 50% in size)
In short: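 GeneBLAzer FXR-UAS-bla HEK 293T cells, compound plus chenodeoxycholic acid (50 uM final), 16 h at 37 C. CellTiter-Glo added to the same wells after the beta-lactamase read; luminescence read after 30 min at room temperature as viability.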

[14] = molecular target: Vitamin D3 receptor (Homo sapiens) (UniProt P11473); assay: qHTS assay to identify small molecule agonists of the vitamin D receptor (VDR) signaling pathway (AID 743222; calls by dose curve)
In short: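 In VDR-bla cells, compound-induced beta-lactamase expression is quantified by FRET substrate fluorescence. Treatment lasts 16 h at 37C; substrate develops 2 h at room temperature.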

[15] = molecular target: Vitamin D3 receptor (Homo sapiens) (UniProt P11473); assay: qHTS assay to identify small molecule antagonists of the vitamin D receptor (VDR) signaling pathway (AID 743223; active = well fitted inhibition curve with a large enough effect in the signal ratio in the repeat runs, not every such curve was filed as active; the % refers to the signal ratio)
In short: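 VDR-bla cells were treated with compound plus 3 nM final 1alpha,25-dihydroxyvitamin D3 for 16 h at 37C. Beta-lactamase reporter read by B/G FRET substrate fluorescence after 2 h at room temperature. qHTS format.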

[16] = qHTS assay to identify small molecule agonists of the vitamin D receptor (VDR) signaling pathway - cell viability counter screen (AID 743224); also: series mostly up to about 63 µM; nearly all actives have a fitted effect of over 50% in size
In short: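 Plated VDR-bla cells (4 h, 37C) received compound, incubated 16 h, then LiveBLAzer substrate 2 h RT; CellTiter-Glo added afterwards, luminescence read at 30 min.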

[17] = qHTS assay to identify small molecule that activate the aryl hydrocarbon receptor (AhR) signaling pathway - cell viability counter screen (AID 743086);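 also: HepG2 liver cells carrying the AhR DRE luciferase reporter; series mostly up to about 70 µM; nearly all actives have a fitted effect of over 45% in size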
In short: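 Cytotoxicity counter screen: CellTiter-Fluor signal (30 min, 37 C) in 4000 HepG2 cells/well carrying the DRE-luciferase reporter, following 24 h compound exposure at 37 C.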

[18] = molecular target: Peroxisome proliferator-activated receptor delta (Homo sapiens) (UniProt Q03181); assay: qHTS assay to identify small molecule agonists of the peroxisome proliferator-activated receptor delta (PPARd) signaling pathway (AID 743212; calls by dose curve)
In short: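 HEK293H PPARd-bla cells; 5 h preincubation 37 C/5% CO2; compound (DMSO) 37 C; LiveBLAzer B/G FRET substrate 2 h RT; fluorescence intensity.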

[19] = qHTS assay to identify small molecule antagonists of the peroxisome proliferator-activated receptor delta (PPARd) signaling pathway - cell viability counter screen (AID 743213); also: nearly all actives have a fitted effect of over 50% in size
In short: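 HEK293H cells with the PPARd UAS-bla reporter, co-treated 17 h at 37 C with compounds and L165041 (300 nM final), were lysed with CellTiter-Glo. Luminescence indicated viable cell content.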

[20] = molecular target: Peroxisome proliferator-activated receptor delta (Homo sapiens) (UniProt Q03181); assay: qHTS assay to identify small molecule antagonists of the peroxisome proliferator-activated receptor delta (PPARd) signaling pathway (AID 743215; active = well fitted inhibition curve with a large enough effect in the signal ratio in the repeat runs, not every such curve was filed as active; the % refers to the signal ratio;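 also: cells stimulated with agonist L165041 at 300 nM final during compound exposure; series mostly up to about 62 µM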)
In short: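 HEK293H UAS-bla, PPARd; agonist L165041 300 nM final with cpd in DMSO; 37 C 17 h; FRET substrate, RT 2 h; fluorescence intensity.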
% is scaled to controls: 0 for no effect and ±100 for the full control effect.

Sequence of Peroxisome proliferator-activated receptor gamma (Homo sapiens) (P37231 whole entry, looked up): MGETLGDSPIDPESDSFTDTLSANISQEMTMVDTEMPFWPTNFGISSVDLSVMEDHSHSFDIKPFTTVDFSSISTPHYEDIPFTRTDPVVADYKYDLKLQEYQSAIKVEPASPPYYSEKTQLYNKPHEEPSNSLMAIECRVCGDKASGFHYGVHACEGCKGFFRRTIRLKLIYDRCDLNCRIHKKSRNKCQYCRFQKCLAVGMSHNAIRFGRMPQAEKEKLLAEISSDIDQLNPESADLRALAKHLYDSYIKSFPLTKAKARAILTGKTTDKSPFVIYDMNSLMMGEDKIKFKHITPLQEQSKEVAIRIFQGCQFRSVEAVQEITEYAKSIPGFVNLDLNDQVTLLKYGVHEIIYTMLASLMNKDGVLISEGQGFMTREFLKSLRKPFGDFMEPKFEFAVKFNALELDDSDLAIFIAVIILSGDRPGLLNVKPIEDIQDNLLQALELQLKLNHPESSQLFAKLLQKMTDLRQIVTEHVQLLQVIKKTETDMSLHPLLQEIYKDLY
Sequence of Aryl hydrocarbon receptor (Homo sapiens) (P35869 whole entry, looked up): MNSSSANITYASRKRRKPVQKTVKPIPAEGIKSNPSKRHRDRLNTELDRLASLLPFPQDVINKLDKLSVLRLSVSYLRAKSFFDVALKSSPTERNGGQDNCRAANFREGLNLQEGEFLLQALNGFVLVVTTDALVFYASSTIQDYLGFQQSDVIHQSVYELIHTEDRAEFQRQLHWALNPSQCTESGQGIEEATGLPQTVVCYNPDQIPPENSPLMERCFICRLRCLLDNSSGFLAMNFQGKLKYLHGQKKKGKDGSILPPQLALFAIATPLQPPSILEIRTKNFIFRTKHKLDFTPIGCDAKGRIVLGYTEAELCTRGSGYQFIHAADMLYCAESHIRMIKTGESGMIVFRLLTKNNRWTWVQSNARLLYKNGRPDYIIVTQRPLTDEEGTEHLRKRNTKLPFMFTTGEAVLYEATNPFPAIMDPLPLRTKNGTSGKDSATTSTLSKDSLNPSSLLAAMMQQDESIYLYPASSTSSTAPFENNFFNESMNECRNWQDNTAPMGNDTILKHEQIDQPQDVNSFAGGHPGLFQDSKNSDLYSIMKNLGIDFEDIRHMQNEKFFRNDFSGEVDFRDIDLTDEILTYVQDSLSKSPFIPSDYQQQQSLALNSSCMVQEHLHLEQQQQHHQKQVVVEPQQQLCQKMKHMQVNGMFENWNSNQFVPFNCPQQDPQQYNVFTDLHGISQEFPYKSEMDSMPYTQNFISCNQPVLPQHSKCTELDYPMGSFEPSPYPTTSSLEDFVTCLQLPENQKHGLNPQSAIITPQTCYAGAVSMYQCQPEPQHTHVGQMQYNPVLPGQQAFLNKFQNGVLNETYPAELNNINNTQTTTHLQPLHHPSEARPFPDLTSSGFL
Sequence of Vitamin D3 receptor (Homo sapiens) (P11473 whole entry, looked up): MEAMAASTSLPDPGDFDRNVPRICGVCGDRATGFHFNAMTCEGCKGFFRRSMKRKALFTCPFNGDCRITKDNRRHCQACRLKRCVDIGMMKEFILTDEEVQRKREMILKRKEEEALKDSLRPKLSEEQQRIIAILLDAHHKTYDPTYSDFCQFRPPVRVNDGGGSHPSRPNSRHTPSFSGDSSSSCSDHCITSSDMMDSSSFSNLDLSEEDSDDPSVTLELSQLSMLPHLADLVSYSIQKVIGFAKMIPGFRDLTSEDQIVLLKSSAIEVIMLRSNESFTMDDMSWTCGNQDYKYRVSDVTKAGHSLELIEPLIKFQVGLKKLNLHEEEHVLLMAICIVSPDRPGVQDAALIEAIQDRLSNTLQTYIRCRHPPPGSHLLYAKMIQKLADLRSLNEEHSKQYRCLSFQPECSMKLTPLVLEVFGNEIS
Sequence of Bile acid receptor (Homo sapiens) (Q96RI1 whole entry, looked up): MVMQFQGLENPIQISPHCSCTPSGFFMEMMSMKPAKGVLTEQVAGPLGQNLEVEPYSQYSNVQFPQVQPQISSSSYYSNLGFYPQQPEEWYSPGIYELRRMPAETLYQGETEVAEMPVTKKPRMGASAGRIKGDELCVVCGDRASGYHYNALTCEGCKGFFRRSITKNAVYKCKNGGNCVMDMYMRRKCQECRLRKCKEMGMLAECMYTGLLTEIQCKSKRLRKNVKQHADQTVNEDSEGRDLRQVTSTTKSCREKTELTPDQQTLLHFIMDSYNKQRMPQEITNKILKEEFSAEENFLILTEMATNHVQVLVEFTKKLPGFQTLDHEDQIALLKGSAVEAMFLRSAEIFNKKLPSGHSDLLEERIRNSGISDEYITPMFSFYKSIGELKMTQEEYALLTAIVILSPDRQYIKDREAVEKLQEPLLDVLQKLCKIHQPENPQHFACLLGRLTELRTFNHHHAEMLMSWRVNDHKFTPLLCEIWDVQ
Sequence of Peroxisome proliferator-activated receptor delta (Homo sapiens) (Q03181 whole entry, looked up): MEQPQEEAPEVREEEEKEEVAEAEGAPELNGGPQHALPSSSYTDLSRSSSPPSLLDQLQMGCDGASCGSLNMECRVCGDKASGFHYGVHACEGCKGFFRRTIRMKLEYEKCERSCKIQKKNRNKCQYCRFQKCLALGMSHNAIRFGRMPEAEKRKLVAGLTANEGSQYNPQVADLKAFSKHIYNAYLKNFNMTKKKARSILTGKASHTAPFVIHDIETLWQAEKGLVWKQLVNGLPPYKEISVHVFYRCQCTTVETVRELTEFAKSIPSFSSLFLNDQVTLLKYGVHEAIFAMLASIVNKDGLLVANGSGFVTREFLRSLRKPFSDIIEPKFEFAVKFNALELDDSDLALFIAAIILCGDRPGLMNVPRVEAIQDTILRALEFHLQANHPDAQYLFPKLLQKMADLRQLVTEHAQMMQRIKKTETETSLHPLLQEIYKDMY

CCCCCCCCCCCCCCBr
inactive: Potency [1] | outcome [2] | outcome [3] | outcome [4] | Potency [5] | outcome [6] | Potency [7] | outcome [8] | outcome [9] | outcome [10] | outcome [11] | outcome [12] | outcome [13] | outcome [14] | outcome [15] | outcome [16]

O=S(=O)(O)c1cc(I)c(O)c2ncccc12
inactive: outcome [17] | outcome [2] | outcome [3] | outcome [4] | outcome [6] | Potency [7] | outcome [8] | outcome [9] | outcome [18] | outcome [19] | outcome [11] | outcome [13] | outcome [16]

CC(C)OCCO
inactive: Potency [1] | outcome [2] | outcome [3] | outcome [4] | outcome [6] | outcome [8] | outcome [9] | outcome [11] | outcome [13] | outcome [14] | outcome [15] | outcome [16]

O=C(O)Cc1c(Cl)ccc(Cl)c1Cl
inactive: Potency [1] | outcome [3] | outcome [4] | Potency [5] | outcome [6] | Potency [7] | outcome [8] | outcome [9] | outcome [18] | outcome [20] | outcome [10] | outcome [12] | outcome [13] | outcome [16]

N=C(N)N
inactive: Potency [1] | outcome [2] | outcome [4] | outcome [6] | Potency [7] | outcome [8] | outcome [18] | outcome [19] | outcome [11] | outcome [13]

CCCC(=O)C(CC)Sc1ccoc1C (stereo not given)
inactive: Potency [1] | outcome [2] | outcome [3] | outcome [4] | Potency [5] | outcome [6] | Potency [7] | outcome [8] | outcome [9] | outcome [11] | outcome [13] | outcome [14] | outcome [16]

O=S(=O)(O)CC(O)CCl (stereo not given)
inactive: Potency [1] | outcome [2] | outcome [3] | outcome [4] | Potency [5] | outcome [6] | Potency [7] | outcome [8] | outcome [18] | outcome [10] | outcome [11] | outcome [12] | outcome [14] | outcome [15] | outcome [16]

O=C(CCBr)N1CCN(C(=O)CCBr)CC1
active: Potency [5] 13.3 µM
inactive: Potency [1] | outcome [3] | outcome [4] | outcome [6] | Potency [7] | outcome [8] | outcome [9] | outcome [18] | outcome [19] | outcome [20] | outcome [10] | outcome [11] | outcome [12] | outcome [13] | outcome [14] | outcome [15] | outcome [16]

C[C@@H]1NC(=O)[C@@H](N)CNC(=O)[C@H](C2CCNC(N)=N2)NC(=O)/C(=C/NC(N)=O)NC(=O)[C@H](CNC(=O)C[C@@H](N)CCCN)NC1=O (stereo not given in full)
inactive: outcome [17] | outcome [2] | ratio activity, negative = inhibition [3] 0.698% [at 0.55 µM] | activity change, negative = cytotoxicity [4] 14.8% [at 0.55 µM] | activation [5] 11.7% [at 0.756 µM] | viability change, negative = cytotoxic [6] 6.23% [at 0.756 µM] | activation [8] -0.65% [at 0.55 µM] | activity change, negative = cytotoxicity [9] 14.7% [at 0.55 µM] | activation [18] 1.73% [at 0.55 µM] | viability change, negative = cytotoxic [19] 5.77% [at 0.575 µM] | ratio activity, negative = inhibition [20] 1.43% [at 0.575 µM] | viability change, negative = cytotoxic [11] -0.66% [at 0.55 µM] | activity change, negative = cytotoxicity [13] 2.18% [at 0.55 µM] | activation [14] 3.13% [at 0.554 µM] | activity change, negative = inhibition [15] 8.64% [at 0.628 µM] | activity change, negative = cytotoxicity [16] -2.65% [at 0.55 µM]

C/C=C(\C)C=O
inactive: Potency [1] | outcome [2] | outcome [3] | outcome [4] | outcome [6] | Potency [7] | outcome [8] | outcome [9] | outcome [18] | outcome [20] | outcome [10] | outcome [12] | outcome [14] | outcome [15] | outcome [16]

COc1cc(C(=O)NC2CCCNC2)cc(OC)c1OC (stereo not given)
inactive: Potency [1] | outcome [2] | outcome [3] | outcome [4] | Potency [5] | outcome [6] | Potency [7] | outcome [8] | outcome [9] | outcome [10] | outcome [11] | outcome [12] | outcome [13] | outcome [14] | outcome [15] | outcome [16]

CCCC(C)C(O)CC (stereo not given)
inactive: Potency [1] | outcome [2] | outcome [4] | Potency [5] | outcome [6] | outcome [9] | outcome [19] | outcome [10] | outcome [11] | outcome [12] | outcome [14] | outcome [16]

COC(=O)/C=C(\C)CCC=C(C)C
inactive: Potency [1] | outcome [2] | outcome [3] | outcome [4] | outcome [6] | outcome [8] | outcome [9] | outcome [18] | outcome [19] | outcome [11] | outcome [13] | outcome [14] | outcome [15]

CCNC(=O)C(C)OC(=O)Nc1ccccc1 (stereo not given)
inactive: outcome [17] | outcome [2] | outcome [3] | outcome [4] | Potency [5] | outcome [6] | Potency [7] | outcome [8] | outcome [9] | outcome [19] | outcome [10] | outcome [12] | outcome [13] | outcome [14] | outcome [15] | outcome [16]

CCO/C=C1\N=C(c2ccccc2)OC1=O
inactive: Potency [1] | outcome [2] | outcome [4] | outcome [6] | Potency [7] | outcome [8] | outcome [9] | outcome [18] | outcome [19] | outcome [20] | outcome [11] | outcome [13] | outcome [16]

CCCCCCCCOCCC#N
inactive: Potency [1] | outcome [2] | outcome [3] | outcome [4] | outcome [6] | Potency [7] | outcome [8] | outcome [9] | outcome [19] | outcome [13] | outcome [14] | outcome [15] | outcome [16]

CCOCCOCCOC(C)=O
inactive: Potency [1] | outcome [2] | outcome [4] | outcome [6] | Potency [7] | outcome [8] | outcome [9] | outcome [18] | outcome [19] | outcome [20] | outcome [10] | outcome [12] | outcome [13] | outcome [14] | outcome [16]
